Measurements as given in PubChem BioAssay (NCI).
The panel holds about 83,000 compounds, 20% with a hit somewhere; the sample as a whole holds those more often.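 Results are percent growth after 48 hours of single-concentration exposure. 100 means growth as in untreated cells, lower positive values show inhibition; negative values down to -100 show cell death.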 Values without a mark were called inactive. The source made the active and inactive calls. Rule for the calls: active = growth percent below 10; inactive = the rest.

What was measured:
Assay in all cases: NCI-60 one-dose screen, 48 h (100 = growth as untreated, 0 = no growth, -100 = all killed)
Settings in all cases: 10 µM unless noted
SK-MEL-2 melanoma = system: SK-MEL-2 melanoma
EKVX NSCLC = system: EKVX NSCLC
SN12C renal = system: SN12C renal
UO-31 renal = system: UO-31 renal
TK-10 renal = system: TK-10 renal
ACHN renal = system: ACHN renal
CAKI-1 renal = system: CAKI-1 renal
A498 renal = system: A498 renal
CCRF-CEM leukemia = system: CCRF-CEM leukemia
SR leukemia = system: SR leukemia
RPMI-8226 leukemia = system: RPMI-8226 leukemia
OVCAR-8 ovarian = system: OVCAR-8 ovarian
OVCAR-5 ovarian = system: OVCAR-5 ovarian
OVCAR-4 ovarian = system: OVCAR-4 ovarian
SK-OV-3 ovarian = system: SK-OV-3 ovarian
IGROV1 ovarian = system: IGROV1 ovarian
OVCAR-3 ovarian = system: OVCAR-3 ovarian
HS 578T breast = system: HS 578T breast
NCI/ADR-RES ovarian = system: NCI/ADR-RES ovarian
MOLT-4 leukemia = system: MOLT-4 leukemia

Row | SMILES | growth (SK-MEL-2 melanoma) | growth (EKVX NSCLC) | growth (SN12C renal) | growth (UO-31 renal) | growth (TK-10 renal) | growth (ACHN renal) | growth (CAKI-1 renal) | growth (A498 renal) | growth (CCRF-CEM leukemia) | growth (SR leukemia) | growth (RPMI-8226 leukemia) | growth (OVCAR-8 ovarian) | growth (OVCAR-5 ovarian) | growth (OVCAR-4 ovarian) | growth (SK-OV-3 ovarian) [%] | growth (IGROV1 ovarian) | growth (OVCAR-3 ovarian) | growth (HS 578T breast) | growth (NCI/ADR-RES ovarian) | growth (MOLT-4 leukemia)
1 | CCN(CC)c1ccc(N=O)cc1 | 90.8% | 91.1% | 56.3% | 26% | 47.3% | 6.07% (active) | -13.4% (active) | 100% | 21.4% | 26.5% | 91.3% | 55.4% | 103% | 66.7% | 96 | 15% | 28.5% | 93% | 52% | –
2 | O=C(O)c1nc(-c2ccccc2)oc1N1CCOCC1 | 97% | 104% | 99% | 81.6% | 91.9% | 101% | 92.2% | 114% | 107% | – | 107% | 98.4% | 93.2% | 108% | 92.7 | 98.2% | 105% | 86.3% | 96.6% | 105%
3 | COc1cc(-c2nn(C(=O)NS(=O)(=O)c3ccccc3)cc2-c2ccncc2)ccc1Cl | 94.8% | 56.1% | 82.4% | 69.7% | 83% | 80.3% | 84.8% | 60.3% | 92.8% | – | 74.2% | 20.4% | 99.9% | – | 82.1 | 78.6% | – | 79.4% | 82.3% | 83.9%
4 | C=C1CC2(OC1=O)C(=O)N(CCCN1C(=O)C3(CC(=C)C(=O)O3)c3ccccc31)c1ccccc12 (stereo not drawn) | 52.8% | 69.9% | -38.6% (active) | -39.3% (active) | -9.34% (active) | -17.9% (active) | -7.27% (active) | 70.4% | – | 3.74% (active) | -33.3% (active) | 11.6% | 21.9% | 25.2% | 111 | 35% | -13% (active) | 58.2% | 50% | 1.03% (active)
5 | CC12CCCC(CC(=O)c3[nH]c4ccccc4c31)C2 (stereo not drawn) | 30% | 42.1% | 51.8% | 51.4% | 75.4% | 52.6% | 41.7% | -6.37% (active) | – | 15.5% | – | 31.1% | 34.6% | 60.7% | 53.4 | 24.6% | -26.1% (active) | 12.8% | 5.24% (active) | 29.5%
6 | C=C1C(=O)O[C@H]2[C@H]1CC/C(Cn1cc(CNC(=O)c3cc4ccccc4[nH]3)nn1)=C\CC[C@@]1(C)O[C@@H]21 | 59.6% | 86.9% | 59.2% | 73.4% | 53% | 55.8% | 80.8% | 106% | – | 4.37% (active) | -11.5% (active) | 44.8% | 110% | 83% | 106 | 71% | 3.43% (active) | 99.9% | 101% | 4.74% (active)
7 | COc1ccncc1S(=O)(=O)NC(=O)Nc1ccc(Cl)c(Cl)c1 | 92.9% | 84.7% | 94.5% | 66.7% | 113% | 85.2% | 84.4% | 96.3% | – | 74.8% | 46.2% | 97.8% | 89.6% | 95.7% | 114 | 82.7% | 90% | 93.9% | 89.8% | 83.5%
8 | FC(F)(F)c1ccccc1-c1cn2c(ccc3ccccc32)n1 | 51.8% | 88.5% | 88.3% | 61.1% | 125% | 82.3% | 58.7% | 81.6% | – | 42.4% | 98.6% | 93.7% | 103% | 95.2% | 80.5 | 73.1% | 88.3% | 71.4% | 61.9% | 107%
9 | COc1ccc(-n2c(=S)sc3c(Cl)nc(C)nc32)c(OC)c1 | 23.2% | 49.3% | 27% | -36.2% (active) | 45.7% | 56.8% | -41.8% (active) | 110% | -1.34% (active) | – | 22.6% | 0.172% (active) | 87% | 95.6% | 80.1 | -17.3% (active) | -20.7% (active) | 72.6% | 78.5% | –
10 | O=c1[nH]c(Nc2ccc(S(=O)(=O)O)cc2)nc2nc(Nc3ccc(NC(=S)Nc4ccccc4)cc3)nc(-c3ccc(O)cc3O)c12 | 101% | 110% | 98.5% | 73.9% | 156% | 100% | 134% | 111% | – | 61.7% | 82.6% | 55.5% | 116% | 107% | 114 | 61.7% | 119% | 102% | 109% | 91.4%
11 | CC[N+](CC)=c1cc2oc3cc(N(C)C)ccc3nc-2cc1C | 19.4% | 3.38% (active) | 6.42% (active) | 39.6% | 54.6% | 73% | 46.7% | 99.2% | 28.2% | 59% | 45.3% | 8.33% (active) | -27.6% (active) | – | 59.9 | -56.4% (active) | -55.6% (active) | 89.1% | 79.3% | –
12 | C=C[C@@H]1C[C@@H]2Cc3cc(F)ccc3N1O2 | 117% | 110% | 102% | 129% | 107% | 106% | 92.5% | 97.8% | -57.7% (active) | – | 94.1% | 114% | 97% | 104% | 113 | 122% | 113% | 106% | 102% | –
13 | COc1ccc2cc(-c3ccc(-c4ccc(C(=N)N)cc4)s3)ccc2c1 | 103% | 104% | 99.7% | 89.7% | 48.1% | 101% | 91% | 94.3% | – | 30.4% | 91% | 101% | 103% | 97.3% | – | 69.6% | -15.4% (active) | 105% | 106% | 94.3%
14 | Cc1ccc(S(=O)(=O)NCCNc2cc(-c3cn(C(C)(C)C)nc3-c3cccc(O)c3)ccn2)cc1 | 84.3% | 64.6% | 66.5% | 58% | 103% | 78.9% | 77% | 80.8% | – | 51.7% | – | 79% | 80% | 67.3% | 91.4 | 75.2% | 81.7% | 76.6% | 67% | 48.4%
15 | N=C(N)c1ccc(-c2ccc(-c3ccc4ccccc4c3)s2)cc1 | 104% | 105% | 95.8% | 84.6% | 27% | 97.1% | 92.3% | 91.3% | 64.1% | – | 60.7% | 102% | 110% | 100% | – | 91.3% | 102% | 104% | 98.8% | –
16 | Cc1[nH]c2ccc(F)cc2c1CCNC(=O)C1CCN(C(=O)c2ccccc2)C1 (stereo not drawn) | 113% [25 µM] | 80.5% [25 µM] | 95% [25 µM] | 77.1% [25 µM] | 86.9% [25 µM] | 96.3% [25 µM] | 77.1% [25 µM] | 43.8% [25 µM] | – | 96.3% [25 µM] | – | 101% [25 µM] | 81.8% [25 µM] | 85.5% [25 µM] | – | 90.4% [25 µM] | 101% [25 µM] | 90.9% [25 µM] | 97.6% [25 µM] | 91.6% [25 µM]
17 | c1ccc(-c2nc(N3CCNCC3)c3nc(-c4ccccc4)oc3n2)cc1 | 93.3% | 74.3% | -92.2% (active) | -91.6% (active) | -85.3% (active) | -99.2% (active) | -85.3% (active) | 80.6% | – | 0.501% (active) | – | -30.5% (active) | -1.51% (active) | -65.1% (active) | – | – | -90.6% (active) | 88.9% | -69.2% (active) | -34.6% (active)
